Laboratory results taken from PubChem BioAssay (NCATS).
Records with an inconclusive call do not appear. Active and inactive are the calls of the source. Unless noted, calls come from the whole dose curve; as a rule, active = well fitted curve in the direction sought with a large enough effect; inconclusive = small, poorly fitted or top-dose-only effect, or another doubt; inactive = no such curve, though single readings can be large; an effect the other way counts as inactive or inconclusive. Where a SMILES comes first, the peptide text is derived from it. The star is where a group is joined. Hexanoyl = CCCCCC(=O)*

How the values were obtained:
[1] = target: Calcium and integrin-binding protein 1 (Homo sapiens) (UniProt Q99828); experiment: Primary qHTS for Identification of Calcium Integrin Binding Protein 1 (CIB1) Competitor (AID 1508620);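 note: GST tagged CIB1 binding a fluorescein labelled alphaIIb integrin peptide tracer; top concentration of the series differs between compounds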
Chain of Calcium and integrin-binding protein 1 (Homo sapiens) (Q99828 whole entry, looked up): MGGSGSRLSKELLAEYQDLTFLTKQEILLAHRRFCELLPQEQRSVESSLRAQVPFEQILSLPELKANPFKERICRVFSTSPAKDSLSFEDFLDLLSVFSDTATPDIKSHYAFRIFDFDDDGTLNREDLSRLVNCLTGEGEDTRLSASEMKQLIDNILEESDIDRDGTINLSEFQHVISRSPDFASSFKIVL
Procedure, shortened: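 Fluorescence polarization competition: GST-tagged CIB1 (1 uM final) preincubated with compound 15 min at room temperature, then FITC-labelled alphaIIb peptide (100 nM final) added. After 15 min at room temperature, polarization read at Ex 480/Em 540.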

[2] = target: Cytochrome P450 2D6 (Homo sapiens) (UniProt P10635); experiment: Cytochrome P450 family 2 subfamily D member 6 (CYP2D6) small molecule antagonists: luciferase biochemical (cell-free) qHTS assay (AID 1645840; active = well fitted curve in the direction sought with a large enough effect in the repeat runs; an effect the other way counts as inactive or inconclusive; note: nearly all actives have a fitted effect of over 55% in size; note: potency is the fitted concentration of half-maximal effect)
Chain of Cytochrome P450 2D6 (Homo sapiens) (P10635 whole entry, looked up): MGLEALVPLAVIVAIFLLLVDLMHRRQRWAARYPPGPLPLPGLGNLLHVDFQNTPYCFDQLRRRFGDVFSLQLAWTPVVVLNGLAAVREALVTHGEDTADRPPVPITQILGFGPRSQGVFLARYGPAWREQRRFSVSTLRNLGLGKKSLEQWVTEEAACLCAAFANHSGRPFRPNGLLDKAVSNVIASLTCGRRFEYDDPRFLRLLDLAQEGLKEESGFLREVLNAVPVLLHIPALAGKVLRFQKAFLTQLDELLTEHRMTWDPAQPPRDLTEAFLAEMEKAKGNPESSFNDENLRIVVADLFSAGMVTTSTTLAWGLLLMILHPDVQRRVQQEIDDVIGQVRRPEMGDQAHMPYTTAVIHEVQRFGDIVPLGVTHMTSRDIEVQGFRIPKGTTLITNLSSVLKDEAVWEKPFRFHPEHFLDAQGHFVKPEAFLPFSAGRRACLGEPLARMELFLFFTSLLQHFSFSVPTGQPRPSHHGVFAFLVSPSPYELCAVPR
Procedure, shortened: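 P450-Glo CYP2D6 system: proluciferin substrate converted by enzyme to luciferin, read by luminescence proportional to activity. Enzyme-substrate mix with compound 10 min at room temperature, then NADPH regeneration 1 h before detection reagent.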

[3] = target: Cytochrome P450 2C9 (Homo sapiens) (UniProt P11712); experiment: Cytochrome P450 family 2 subfamily C member 9 (CYP2C9) small molecule antagonists: luciferase biochemical (cell-free) qHTS assay (AID 1645842; active = well fitted curve in the direction sought with a large enough effect in the repeat runs; an effect the other way counts as inactive or inconclusive; note: nearly all actives have a fitted effect of over 55% in size; note: potency is the fitted concentration of half-maximal effect)
Chain of Cytochrome P450 2C9 (Homo sapiens) (P11712 whole entry, looked up): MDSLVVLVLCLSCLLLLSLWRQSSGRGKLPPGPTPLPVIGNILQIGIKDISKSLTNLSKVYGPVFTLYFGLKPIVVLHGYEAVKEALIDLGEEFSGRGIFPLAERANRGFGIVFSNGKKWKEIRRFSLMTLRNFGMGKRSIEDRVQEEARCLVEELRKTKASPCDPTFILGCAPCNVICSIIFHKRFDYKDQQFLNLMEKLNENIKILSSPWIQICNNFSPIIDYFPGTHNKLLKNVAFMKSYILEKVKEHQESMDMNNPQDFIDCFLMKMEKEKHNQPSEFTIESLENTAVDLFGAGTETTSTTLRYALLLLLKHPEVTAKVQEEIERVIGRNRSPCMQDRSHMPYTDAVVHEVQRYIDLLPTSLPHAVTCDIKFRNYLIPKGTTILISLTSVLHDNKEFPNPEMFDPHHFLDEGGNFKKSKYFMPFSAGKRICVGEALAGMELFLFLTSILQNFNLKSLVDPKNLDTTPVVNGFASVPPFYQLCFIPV
Procedure, shortened: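 P450-Glo CYP2C9 system: proluciferin substrate with enzyme in mix containing 0.4% BSA, 10 min at room temperature, then NADPH regeneration solution added and incubated 1 h at 37C. Detection reagent stopped reaction; luminescence read after 20 min as RLU.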

[4] = Primary qHTS for inhibitors of nuclear receptor binding SET domain protein 2 (NSD2) in an isogenic RCH-ACV NSD2 p.E1099K mutant (9B) (AID 1645876); note: nearly all actives have a fitted effect of over 70% in size; note: potency is the fitted concentration of half-maximal effect
[5] = Primary qHTS for inhibitors of nuclear receptor binding SET domain protein 2 (NSD2) in an RCH-ACV wild type WT cells (2C) (AID 1645877); note: nearly all actives have a fitted effect of over 70% in size; note: potency is the fitted concentration of half-maximal effect

Measured: Potency

CC[C@@H]1C(=O)O[C@]23C=C[C@@H]4C(C(=O)OC)=CO[C@H](O[C@@H]12)[C@@H]43
inactive: [1]

O=C(Cn1c2ccccc2c2nc3n(c(=O)c21)CCS3)N1CCCC1
inactive: all assays above

CN1CCN(c2nc(-c3ccc(C(=O)NC4(C(=O)NCC#N)CCCCC4)cc3)cs2)CC1
active: [3] 12 µM
inactive: all other assays above

COc1cccc(OC)c1-c1ccc(C[C@H](NC(=O)c2c(Cl)cccc2Cl)C(=O)O)cc1
active: [3] 13.5 µM
inactive: all other assays above

CCCN1CCC[C@@H](c2cccc(S(C)(=O)=O)c2)C1
active: [2] 15.1 µM
inactive: all other assays above

CNC(C)C(=O)NC(C(=O)N1CCCC1C(=O)Nc1cccc2ncccc12)C(C)C (stereo unspecified)
inactive: all assays above

COc1ccc(OC)c(C2C(C#N)=C(N)Oc3n[nH]c(-c4ccc5ccccc5c4)c32)c1 (stereo unspecified)
active: [2] 7.56 µM | [3] 10.7 µM
inactive: all other assays above

Cc1ccc(Cl)cc1N(CC(=O)Nc1c(F)cccc1F)S(C)(=O)=O
active: [3] 1.2 µM
inactive: all other assays above

O=C(O)CC1CCC(c2ccc(NC(=O)c3nnc(Nc4ccc(F)c(F)c4)o3)cc2)CC1 (stereo unspecified)
inactive: all assays above

Cc1cc(Cn2cnc3c2CC(C(=O)O)N(C(=O)C(c2ccccc2)c2ccccc2)C3)ccc1N(C)C (stereo unspecified)
inactive: all assays above

O=[N+]([O-])c1cc(Cl)ccc1S(=O)(=O)N1CCN(Cc2ccccc2)CC1
active: [2] 0.756 µM
inactive: all other assays above

CNC(=O)c1ccc2c(c1)CCO[C@H]2CCN1CCN(c2ccc(C(N)=O)cc2)CC1
inactive: all assays above

Cc1cn(C[C@H](N)C(=O)O)c(=O)n(Cc2ccsc2C(=O)O)c1=O
inactive: all assays above

CN[C@H](CNC(=O)N1CCC[C@@H]([C@@H](OCCNC(=O)OC)c2cccc(Cl)c2)C1)C[C@H]1CCCOC1
active: [2] 19 µM
inactive: all other assays above

O=C(O)[C@H](Cc1ccccc1)Oc1ccc(-c2ccccc2)cc1
active: [3] 9.52 µM
inactive: all other assays above

CC1(C)CC(NC(=O)C(=O)Nc2ccc(Cl)cc2)CC(C)(C)N1
inactive: all assays above

COc1ccc(C(=O)NCc2cc(C(C)C)no2)cc1OC1CCN(C)CC1
inactive: all assays above

Nc1ncnc2c1c(COc1cccc(Cl)c1)nn2C1CCOCC1
active: [3] 12 µM | [4] 14.8 µM | [5] 16.6 µM
inactive: [1] | [2]

CCC[C@H](N[C@@H](C)C(=O)N1[C@H](C(=O)O)C[C@@H]2CCCC[C@@H]21)C(=O)O
inactive: all assays above

Cc1oc2nc3c(c(NC(=O)CN4CCCC4=O)c2c1C)CCCC3
inactive: all assays above

CC1(C)Oc2ncnc(N)c2N=C1c1ccc(C2CCC(CC(=O)O)CC2)cc1 (stereo unspecified)
inactive: all assays above

CCC(C)(C)C1CCc2c(sc(NC(=O)c3ccc(Br)cc3)c2C#N)C1 (stereo unspecified)
inactive: all assays above

c1ccc2c(Nc3nnc(-c4ccncc4)s3)cccc2c1
active: [3] 6.01 µM
inactive: all other assays above

Cc1ccccc1-c1cc(N2CCN(C)CC2)ncc1N(C)C(=O)C(C)(C)c1cc(C(F)(F)F)cc(C(F)(F)F)c1
active: [2] 15.1 µM | [3] 16.9 µM
inactive: all other assays above

CC(=O)Nc1cccc2c1c(Sc1ccc(Cl)cc1)c(C)n2CC(=O)O
active: [3] 13.5 µM
inactive: all other assays above

COC(=O)[C@H](Cc1cccc(C(=N)N)c1)[C@@H](C)NC(=O)c1ccc(-c2cc[n+]([O-])cc2)cc1
inactive: all assays above

CCCCCC(=O)N1CCC[C@H]1C(=O)N[C@@H](Cc1ccc(O)cc1)C(=O)OC (Hexanoyl-Pro-Tyr-OMe)
active: [3] 2.39 µM
inactive: all other assays above
